HIF act – HIF pathway transcriptional activation; 300,000 tested, 0.32% active; U2OS HRE-luciferase reporter, luminescence; normalized: DMSO 0%, desferrioxamine 100%; AID 1910; activation, % at 7.5 µM (by protocol);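 active means mean activation of at least 10% of the iron chelator positive control signal, with at least half of replicates also reaching 10%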
Mot1-301 SUMO – blocks SUMOylation pathway, rescuing yeast Mot1-301 growth | AID 2716 | S. cerevisiae Mot1-301 growth rescue, ATP luminescence, 38.5C; percent above DMSO median, 100 means doubled | growth rescue, % at 18.8 µM | 320,000 tested, 1% active;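 active means every valid replicate shows activation above 250% relative to neutral control wells; inactive means the rest, any valid replicate at or below 250%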;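 further: OY570 slx delta 5 strain wells were the positive control but not used for scaling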
AI-2 QS mod – modulates the Vibrio harveyi AI-2 quorum sensing system; AID 2094; activity change, % at 7.5 µM; 300,000 tested, 0.4% active; Vibrio harveyi JMH597 AI-2 luminescence/OD600 ratio, 9 h; active compounds read low; strain lacks LuxN and CqsS sensors; 0 = neutral-control median; in the data active means activity change below about -75%, passing the limit was not always enough;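 further: luminescence divided by OD600 gain over 9 h not by final OD600 alone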
ALR inh – inhibitors of human sulfhydryl oxidase ALR; P55789; inhibition, % (no concentration beside the values); AID 485317; 290,000 tested, 3.8% active; purified ALR, DTT oxidation, H2O2 HRP-luminol luminescence;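 active means mean replicate inhibition above about 79%, with every replicate also reaching it, limit read from the data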
Target sequence (P55789 whole entry, looked up): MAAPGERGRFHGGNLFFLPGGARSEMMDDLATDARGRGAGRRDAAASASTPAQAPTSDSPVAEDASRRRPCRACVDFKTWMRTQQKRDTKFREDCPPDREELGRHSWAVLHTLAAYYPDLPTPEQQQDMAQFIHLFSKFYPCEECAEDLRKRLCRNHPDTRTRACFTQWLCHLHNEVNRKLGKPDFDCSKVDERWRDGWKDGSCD
Active calls of the source: *; nt = not tested or not shown; + = active, no number. The list is not random: actives were taken first. Their share in the collection is about 4.8%.

SMILES | HIF act | Mot1-301 SUMO | AI-2 QS mod | ALR inh
COc1ccccc1CNCc1ccc(C)cc1 | 1 | -18 | -5 | 1
Cc1nc2c(C)cccc2cc1C(=O)N/N=C/c1ccc(O)cc1 | 1 | -15 | -3 | 99*
CSCC[C@H](NC(=O)[C@@H]1Cc2ccccc2CN1)C(=O)Nc1ccc2c(c1)OCCO2 | 0 | 10 | 4 | -1
COc1ccc(/C=N\NC(=O)c2cccc([N+](=O)[O-])c2)cc1Cn1cc([N+](=O)[O-])cn1 | 0 | -2 | 15 | 1
OC[C@@H](O)[C@H](O)C(/C=N/Nc1ccccc1)=N\Nc1ccccc1 | 0 | 159 | 8 | 99*
COc1ccc(CN(C)C(=O)c2cccc(C(=O)N(C)Cc3ccc(OC)cc3)c2)cc1 | 0 | 183 | -5 | -3
Cc1ccn2c(=O)nc(SCC(=O)Nc3ccc4c(c3)OCCO4)nc2c1 | 1 | 4 | 34 | 97*
CC(C)(C)c1nnc(NS(=O)(=O)c2cc(Cl)ccc2Cl)s1 | 0 | 18 | -4 | 5
Cc1ccc(-c2cc(C(=O)NCC3CCCO3)no2)cc1 (stereo unspecified) | 1 | 11 | 19 | -3
Cc1cc(C)nc(NS(=O)(=O)c2ccc(NC(=O)CSc3nc4ccccc4[nH]3)cc2)n1 | 0 | -3 | 43 | 5
COc1cccc(CNC(=O)CCNC(=O)C2CCN(S(=O)(=O)c3ccccc3)CC2)c1 | 0 | 10 | 16 | 1
C=CCOc1ccc(CN(C)CC(O)COc2cccc3ccccc23)cc1 (stereo unspecified) | -9 | 41 | nt | -169
c1ccc2c(Nc3nncs3)c3ccccc3nc2c1 | 0 | 314* | 22 | -6
O=C(CSc1ccccc1)Nc1ccccc1C(=O)O | 0 | -11 | 22 | 35
Cc1ccc(-c2nc(SCC(=O)NCCN3C(=O)CSC3=O)[nH]c2-c2ccc(C)cc2)cc1 | 0 | -14 | 21 | 88*
CC(NC(=O)c1cc2cc(Br)ccc2oc1=N)c1ccccc1 (stereo unspecified) | -1 | -21 | 3 | -9
O=C(NCc1cccnc1)Nc1ccc(Cl)cc1 | 0 | -2 | 14 | -6
O=C1CSC(=Nc2ccc(O)cc2)N1c1ccc(O)cc1 | nt | -4 | 26 | 99*
O=C(CS(=O)(=O)c1ccccc1)N(CCCN1CCOCC1)c1nc2c(F)cccc2s1 | 0 | 349* | 13 | -2
CCOc1ccc(OCCC(=O)OCC(=O)NCc2ccccc2)cc1 | 1 | 2 | -2 | 3
c1cncc(CNc2ccc3c(c2)OCO3)c1 | 1 | 47 | 33 | 80*
Cn1c(SC2C(=O)CC(C)(C)CC2=O)nnc1-c1ccco1 | nt | 18 | 9 | 1
O=S(=O)(/N=S1/CC=CCN1S(=O)(=O)c1ccccc1)c1ccccc1 (stereo unspecified) | 0 | -2 | 41 | 99*
CC(C)CC(NC(=O)c1ccc(Cl)cc1Cl)C(=O)O (stereo unspecified) | 0 | 271* | 22 | -16
Cc1ccc(-c2csc(NC(=O)CSC3=NCCS3)n2)cc1 | 0 | 27 | 4 | 100*
SMILES | HIF act | Mot1-301 SUMO | AI-2 QS mod | ALR inh
COc1ccc(CCNC(=O)c2[nH]c(C)c(C(C)=O)c2C)cc1OC | -1 | 1 | 43 | -3
O=C(Oc1c(Cl)cc(Cl)c2cccnc12)c1cccs1 | 0 | 114 | 8 | -17
COc1cccc(CNC(=O)CCCn2c(=S)[nH]c3cc4c(cc3c2=O)OCO4)c1 | 29* | 6 | 11 | -3
CC(C)c1nc2n[nH]c(N)c2c2c1CSC(C)(C)C2 | -1 | -1 | 3 | 98*
Cc1cccc(N2CCN(C(=O)C3CCCN(S(=O)(=O)c4cnc[nH]4)C3)CC2C)c1 (stereo unspecified) | 0 | -8 | 12 | 99*
Cc1nc2cc(CO)ccc2n1C | 0 | 4 | -2 | -2
CCSc1nnc2ccc(-c3ccc(C)cc3)nn12 | 2 | 5 | 2 | -6
COc1cc(/C=N/Nc2ccc(F)cc2F)cc(OC)c1O | 0 | 220 | 4 | 99*
CC(=O)Nc1ccc(NCN2C(=O)[C@@H]3[C@H]4CC[C@H](C4)[C@@H]3C2=O)cc1 | 0 | -9 | 7 | 94*
CCCc1nnc(NC(=O)C2CCN(C(=O)C3CC(=O)N(c4ccc(C)cc4)C3)CC2)s1 (stereo unspecified) | 0 | 24 | nt | -9
COc1cc(C(=O)N2CCN(CCCc3ccccc3)CC2)cc(OC)c1OC | 1 | -19 | -3 | nt
COC(=O)[C@H](Cc1ccccc1)NC(=O)N1CCN(c2ccc(F)cc2)CC1 | 0 | 61 | 4 | 98*

Screens: PubChem BioAssay, Broad Institute
